In all, about 5,500 compounds went through this assay and about 2,000 (36%) were called active. Not shown: some 18% with an inconclusive outcome. The list shows a part of the results. Unmarked numbers belong to inactive results. Rule as the data show it: active = normalized growth mostly below about 0.91 (no sharp cut-off); inconclusive = no clear call, values can overlap the other calls; inactive = mostly above about 0.92.
Assay: chemical genetic growth profiling, strain panel (AID 1159580);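 also: tested at 20 µM; growth read once vehicle control cultures reached saturation at 30 °C; 1 = growth at the plate median or of vehicle wells; lower values mean less growth of the strain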
Details: S. cerevisiae deletion strains, growth OD

Compound: CC1=C(C/C=C(\C)CCC[C@H](C)CCC[C@H](C)CCCC(C)C)C(=O)c2ccccc2C1=O
- normalized growth (locus YAL021C, strain ccr4, active compounds read low): 0.99
- normalized growth (locus YAL026C, strain drs2, active compounds read low): 0.99
- normalized growth (locus YAL030W, strain snc1, active compounds read low): 0.995
- normalized growth (locus YBL061C, strain skt5, active compounds read low): 0.997
- normalized growth (locus YBR009C, strain hhf1, active compounds read low): 0.977
- normalized growth (locus YBR023C, strain chs3, active compounds read low): 0.996
- normalized growth (locus YBR171W, strain sec66, active compounds read low): 0.993
- normalized growth (locus YBR231C, strain swc5, active compounds read low): 0.989
- normalized growth (locus YBR279W, strain paf1, active compounds read low): 0.994
- normalized growth (locus YCL011C, strain gbp2, active compounds read low): 0.977
- normalized growth (locus YCL016C, strain dcc1, active compounds read low): 0.985
- normalized growth (locus YCL061C, strain MRC1, active compounds read low): 0.987
- normalized growth (locus YCL069W, strain vba3, active compounds read low): 0.979
- normalized growth (locus YCR088W, strain abp1, active compounds read low): 1
- normalized growth (locus YDL005C, strain med2, active compounds read low): 0.965
- normalized growth (locus YDL040C, strain nat1, active compounds read low): 1
- normalized growth (locus YDR001C, strain nth1, active compounds read low): 0.993
- normalized growth (locus YDR069C, strain doa4, active compounds read low): 0.975
- normalized growth (locus YDR137W, strain rgp1, active compounds read low): 0.772 (active)
- normalized growth (locus YDR159W, strain sac3, active compounds read low): 0.981
- normalized growth (locus YDR195W, strain ref2): 0.963
- normalized growth (locus YDR297W, strain sur2, active compounds read low): 0.993
- normalized growth (locus YDR334W, strain swr1, active compounds read low): 0.955
- normalized growth (locus YDR335W, strain msn5, active compounds read low): 0.99
- normalized growth (locus YDR392W, strain spt3, active compounds read low): 0.962
- normalized growth (locus YEL003W, strain gim4, active compounds read low): 0.977
- normalized growth (locus YEL037C, strain rad23, active compounds read low): 0.994
- normalized growth (locus YEL061C, strain CIN8 (second series), active compounds read low): 0.992
- normalized growth (locus YER015W, strain faa2, active compounds read low): 0.991
- normalized growth (locus YER016W, strain bim1, active compounds read low): 0.982
- normalized growth (locus YER111C, strain swi4, active compounds read low): 1
- normalized growth (locus YER155C, strain BEM2 (second series), active compounds read low): 0.993
- normalized growth (locus YFR010W, strain ubp6, active compounds read low): 0.974
- normalized growth (locus YGL167C, strain pmr1, active compounds read low): 0.989
- normalized growth (locus YGL173C, strain kem1, active compounds read low): 0.99
- normalized growth (locus YGL227W, strain vid30, active compounds read low): 0.997
- normalized growth (locus YGL240W, strain doc1, active compounds read low): 0.956
- normalized growth (locus YGL253W, strain hxk2, active compounds read low): 1
- normalized growth (locus YHR013C, strain ard1, active compounds read low): 0.975
- normalized growth (locus YHR027C, strain rpn1, active compounds read low): 0.984
- normalized growth (locus YHR030C, strain SLT2, active compounds read low): 0.986
- normalized growth (locus YHR079C, strain IRE1, active compounds read low): 0.992
- normalized growth (locus YHR142W, strain chs7, active compounds read low): 1
- normalized growth (locus YJL092W, strain hpr5, active compounds read low): 0.982
- normalized growth (locus YJL095W, strain BCK1 (second series), active compounds read low): 0.995
- normalized growth (locus YJL095W, strain BCK1, active compounds read low): 0.998
- normalized growth (locus YJL115W, strain asf1, active compounds read low): 0.968
- normalized growth (locus YJL129C, strain trk1, active compounds read low): 0.984
- normalized growth (locus YJL154C, strain vps35, active compounds read low): 0.984
- normalized growth (locus YJL164C, strain tpk1, active compounds read low): 0.974
- normalized growth (locus YJL166W, strain qcr8, active compounds read low): 1
- normalized growth (locus YJL187C, strain SWE1, active compounds read low): 0.979
- normalized growth (locus YJR066W, strain TOR1, active compounds read low): 0.943
- normalized growth (locus YKL160W, strain elf1, active compounds read low): 0.998
- normalized growth (locus YKR026C, strain gcn3, active compounds read low): 0.996
- normalized growth (locus YKR091W, strain srl3, active compounds read low): 0.985
- normalized growth (locus YLL001W, strain dnm1, active compounds read low): 0.992
- normalized growth (locus YLL026W, active compounds read low): 0.996
- normalized growth (locus YLL041C, strain sdh2, active compounds read low): 0.99
- normalized growth (locus YLR027C, strain aat2, active compounds read low): 0.992
- normalized growth (locus YLR113W, strain HOG1, active compounds read low): 0.953
- normalized growth (locus YLR221C, strain rsa3, active compounds read low): 0.981
- normalized growth (locus YLR258W, strain gsy2, active compounds read low): 0.983
- normalized growth (locus YLR262C, strain YPT6 (second series), active compounds read low): 0.899
- normalized growth (locus YLR320W, strain mms22, active compounds read low): 0.992
- normalized growth (locus YLR342W, strain FKS1, active compounds read low): 0.999
- normalized growth (locus YLR357W, strain rsc2, active compounds read low): 1
- normalized growth (locus YLR370C, strain arc18, active compounds read low): 0.99
- normalized growth (locus YLR384C, strain iki3, active compounds read low): 0.988
- normalized growth (locus YML120C, strain ndi1, active compounds read low): 0.998
- normalized growth (locus YMR058W, strain fet3, active compounds read low): 0.973
- normalized growth (locus YMR125W, strain sto1, active compounds read low): 0.978
- normalized growth (locus YMR129W, active compounds read low): 0.985
- normalized growth (locus YMR205C, strain PFK2, active compounds read low): 0.981
- normalized growth (locus YMR231W, strain pep5, active compounds read low): 0.99
- normalized growth (locus YNL071W, strain lat1, active compounds read low): 0.972
- normalized growth (locus YNL183C, strain NPR1, active compounds read low): 0.947
- normalized growth (locus YNL209W, strain ssb2, active compounds read low): 0.983
- normalized growth (locus YNL248C, strain rpa49, active compounds read low): 0.977
- normalized growth (locus YNL322C, strain KRE1 (second series), active compounds read low): 0.998
- normalized growth (locus YNR049C, strain mso1, active compounds read low): 1
- normalized growth (locus YOR001W, strain rrp6, active compounds read low): 1
- normalized growth (locus YOR070C, strain gyp1, active compounds read low): 0.988
- normalized growth (locus YOR080W, strain dia2, active compounds read low): 0.986
- normalized growth (locus YOR083W, strain WHI5, active compounds read low): 0.992
- normalized growth (locus YOR106W, strain vam3, active compounds read low): 0.964
- normalized growth (locus YOR231W, strain MKK1, active compounds read low): 0.979
- normalized growth (locus YOR265W, strain rbl2, active compounds read low): 0.985
- normalized growth (locus YOR270C, strain vph1, active compounds read low): 0.871
- normalized growth (locus YOR290C, strain snf2, active compounds read low): 0.987
- normalized growth (locus YPL051W, strain arl3, active compounds read low): 0.988
- normalized growth (locus YPL078C, strain atp4, active compounds read low): 0.996
- normalized growth (locus YPL106C, strain sse1, active compounds read low): 0.871
- normalized growth (locus YPL240C, strain hsp82, active compounds read low): 0.97
- normalized growth (locus YPL256C, strain CLN2, active compounds read low): 0.944
